Measurements reported in the supplement of paper PMC10849652.
About 7,900 targets were measured; listed, in parts, are those with a hit and a random draw of the rest. About 0.6% of all pairs of compound and target were hits.

Legend:
Experiment in all cases: log2 fold change, soluble protein after heating vs DMSO (PISA); higher = thermal stabilisation; K562 cells, 10 uM, 30 min; active = over 0.2 and 3.5 SD of the protein, either way, in both replicates (recomputed)
mubritinib = compound: FC(F)(F)c1ccc(/C=C/c2nc(COc3ccc(CCCCn4ccnn4)cc3)co2)cc1 [mubritinib]
Procedure, shortened: (§1)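 K562 cells at 2×10^6 cells/mL were treated for 30 min with 10 μM compound, and aliquots were heated for 3 min over 48°C-58°C before pooling. Extraction used PBS with 0.5% NP-40 at 4°C, and soluble protein was the supernatant after 21,000xg for 90 min, measured by TMTpro 16plex LC-MS/MS with channel sums equalised. Thermal stability values, relative to control samples and from duplicates, are log2 fold changes.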

[1] = compound: Cc1cccc(CC(=O)N2CCc3c2ccc(-c2cn(C)c4ncnc(N)c24)c3F)n1
Procedure, shortened: as §1

bafetinib = compound: Cc1ccc(NC(=O)c2ccc(CN3CC[C@H](N(C)C)C3)c(C(F)(F)F)c2)cc1Nc1nccc(-c2cncnc2)n1 [bafetinib]
Procedure, shortened: as §1

dasatinib = compound: Cc1nc(Nc2ncc(C(=O)Nc3c(C)cccc3Cl)s2)cc(N2CCN(CCO)CC2)n1 [dasatinib]
Procedure, shortened: as §1

nilotinib = compound: Cc1cn(-c2cc(NC(=O)c3ccc(C)c(Nc4nccc(-c5cccnc5)n4)c3)cc(C(F)(F)F)c2)cn1 [nilotinib]
Procedure, shortened: as §1

[2] = compound: Cc1nc(Nc2n[nH]c3c2CN(C(=O)N[C@H](CN(C)C)c2ccccc2)C3(C)C)c2sccc2n1
Procedure, shortened: as §1

[3] = compound: Cc1ncc(-c2ccnc(Nc3ccc(S(C)(=O)=O)cc3)n2)n1C(C)C
Procedure, shortened: as §1

[4] = compound: Cn1cc(-c2ccc3c(c2)CCN3C(=O)Cc2cccc(C(F)(F)F)c2)c2c(N)ncnc21
Procedure, shortened: as §1

[5] = compound: Cn1cc(-c2ccc3nnc(C(F)(F)c4ccc5ncccc5c4)n3n2)cn1
Procedure, shortened: as §1

tipifarnib = compound: Cn1cncc1[C@@](N)(c1ccc(Cl)cc1)c1ccc2c(c1)c(-c1cccc(Cl)c1)cc(=O)n2C [tipifarnib]
Procedure, shortened: as §1

Measured: log2 fold change

SSBP4 (UniProt U3KPY3)
inactive: mubritinib 0.046

TBC1D2 (UniProt Q9BYX2)
inactive: [1] 0.213 | mubritinib -0.085

SREBF1 isoform 4 (UniProt P36956)
Sequence of UniProt P36956 (P36956 whole entry, looked up): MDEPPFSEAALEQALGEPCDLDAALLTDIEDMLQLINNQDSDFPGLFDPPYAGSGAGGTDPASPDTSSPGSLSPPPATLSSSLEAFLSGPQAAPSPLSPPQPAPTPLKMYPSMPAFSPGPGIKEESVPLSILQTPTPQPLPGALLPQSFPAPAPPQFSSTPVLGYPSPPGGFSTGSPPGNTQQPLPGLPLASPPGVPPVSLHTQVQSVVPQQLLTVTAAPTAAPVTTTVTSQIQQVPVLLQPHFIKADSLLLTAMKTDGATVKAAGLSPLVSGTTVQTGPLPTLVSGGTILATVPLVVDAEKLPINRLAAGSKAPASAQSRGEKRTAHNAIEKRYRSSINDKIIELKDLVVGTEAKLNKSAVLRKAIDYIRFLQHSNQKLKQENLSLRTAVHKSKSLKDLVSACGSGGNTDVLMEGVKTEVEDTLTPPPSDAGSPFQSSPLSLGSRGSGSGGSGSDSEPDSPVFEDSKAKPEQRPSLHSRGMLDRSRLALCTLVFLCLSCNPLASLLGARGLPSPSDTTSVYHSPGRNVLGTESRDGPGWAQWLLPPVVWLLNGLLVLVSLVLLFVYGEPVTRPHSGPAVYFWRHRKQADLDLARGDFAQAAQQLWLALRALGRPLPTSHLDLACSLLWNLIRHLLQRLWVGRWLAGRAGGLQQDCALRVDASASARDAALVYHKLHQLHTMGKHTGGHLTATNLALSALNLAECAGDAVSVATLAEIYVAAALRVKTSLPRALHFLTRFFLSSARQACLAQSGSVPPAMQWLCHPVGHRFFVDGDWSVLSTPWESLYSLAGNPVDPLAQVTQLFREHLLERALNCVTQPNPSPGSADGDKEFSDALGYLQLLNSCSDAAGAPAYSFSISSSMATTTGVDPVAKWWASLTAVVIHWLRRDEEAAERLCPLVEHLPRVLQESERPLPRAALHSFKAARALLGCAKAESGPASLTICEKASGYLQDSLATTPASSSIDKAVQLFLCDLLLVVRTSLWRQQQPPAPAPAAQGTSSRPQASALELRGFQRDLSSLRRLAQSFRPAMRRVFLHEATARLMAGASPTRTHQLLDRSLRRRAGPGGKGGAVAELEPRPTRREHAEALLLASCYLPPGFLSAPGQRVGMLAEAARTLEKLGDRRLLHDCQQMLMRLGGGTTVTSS
inactive: bafetinib -0.357 | dasatinib -0.043 | mubritinib -0.004

SLC35B4 (UniProt Q969S0)
Sequence of UniProt Q969S0 (Q969S0 whole entry, looked up): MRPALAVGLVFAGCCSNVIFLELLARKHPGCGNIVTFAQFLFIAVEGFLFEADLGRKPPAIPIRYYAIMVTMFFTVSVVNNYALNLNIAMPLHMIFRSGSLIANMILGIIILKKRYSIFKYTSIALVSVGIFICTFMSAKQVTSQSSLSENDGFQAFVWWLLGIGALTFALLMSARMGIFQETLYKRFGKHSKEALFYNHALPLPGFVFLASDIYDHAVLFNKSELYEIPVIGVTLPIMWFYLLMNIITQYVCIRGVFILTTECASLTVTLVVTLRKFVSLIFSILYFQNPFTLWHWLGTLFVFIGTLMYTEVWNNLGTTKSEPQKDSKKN
inactive: bafetinib -0.12 | nilotinib 0.027 | [2] 0.016 | [3] 0.1 | mubritinib 0.032

SPAG9 isoform 4 (UniProt O60271)
Sequence of UniProt O60271 (O60271 whole entry, looked up): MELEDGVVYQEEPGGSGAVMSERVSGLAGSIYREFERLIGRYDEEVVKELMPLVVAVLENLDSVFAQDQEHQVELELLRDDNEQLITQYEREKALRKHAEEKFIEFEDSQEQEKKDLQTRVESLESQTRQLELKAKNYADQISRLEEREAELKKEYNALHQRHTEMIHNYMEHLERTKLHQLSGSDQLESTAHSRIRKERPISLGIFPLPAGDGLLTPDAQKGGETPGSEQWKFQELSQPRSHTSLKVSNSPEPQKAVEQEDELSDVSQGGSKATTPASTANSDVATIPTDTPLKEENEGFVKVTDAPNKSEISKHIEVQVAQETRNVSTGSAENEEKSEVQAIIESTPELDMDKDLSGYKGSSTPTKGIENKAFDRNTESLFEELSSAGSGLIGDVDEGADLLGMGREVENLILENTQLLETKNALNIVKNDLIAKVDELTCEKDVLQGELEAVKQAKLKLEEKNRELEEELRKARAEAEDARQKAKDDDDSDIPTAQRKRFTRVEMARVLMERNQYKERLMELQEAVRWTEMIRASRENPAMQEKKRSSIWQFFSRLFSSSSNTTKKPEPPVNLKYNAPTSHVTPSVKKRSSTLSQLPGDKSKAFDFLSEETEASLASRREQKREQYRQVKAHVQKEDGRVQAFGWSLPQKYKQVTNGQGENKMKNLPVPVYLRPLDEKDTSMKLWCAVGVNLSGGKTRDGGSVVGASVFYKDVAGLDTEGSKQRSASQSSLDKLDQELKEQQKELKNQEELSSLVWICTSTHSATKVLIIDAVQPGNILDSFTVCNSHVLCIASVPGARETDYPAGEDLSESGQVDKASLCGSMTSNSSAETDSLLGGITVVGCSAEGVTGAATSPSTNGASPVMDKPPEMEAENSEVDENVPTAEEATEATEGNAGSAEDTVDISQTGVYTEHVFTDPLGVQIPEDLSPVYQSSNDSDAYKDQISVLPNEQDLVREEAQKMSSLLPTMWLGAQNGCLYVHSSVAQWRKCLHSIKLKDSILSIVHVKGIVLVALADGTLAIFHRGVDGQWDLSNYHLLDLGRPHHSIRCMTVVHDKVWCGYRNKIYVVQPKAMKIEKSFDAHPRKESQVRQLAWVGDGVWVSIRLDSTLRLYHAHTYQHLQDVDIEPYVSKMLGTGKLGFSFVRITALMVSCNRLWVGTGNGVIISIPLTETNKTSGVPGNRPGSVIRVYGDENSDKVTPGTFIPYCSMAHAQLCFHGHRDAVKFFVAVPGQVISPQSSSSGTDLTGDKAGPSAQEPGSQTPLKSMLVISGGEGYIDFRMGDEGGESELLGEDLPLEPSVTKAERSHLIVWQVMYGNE
inactive: bafetinib -0.301 | nilotinib 0.073 | [2] -0.118 | [3] 0.022 | [4] -0.072 | [5] 0.11 | mubritinib 0.074

TBP (UniProt P20226)
Sequence of UniProt P20226 (P20226 whole entry, looked up): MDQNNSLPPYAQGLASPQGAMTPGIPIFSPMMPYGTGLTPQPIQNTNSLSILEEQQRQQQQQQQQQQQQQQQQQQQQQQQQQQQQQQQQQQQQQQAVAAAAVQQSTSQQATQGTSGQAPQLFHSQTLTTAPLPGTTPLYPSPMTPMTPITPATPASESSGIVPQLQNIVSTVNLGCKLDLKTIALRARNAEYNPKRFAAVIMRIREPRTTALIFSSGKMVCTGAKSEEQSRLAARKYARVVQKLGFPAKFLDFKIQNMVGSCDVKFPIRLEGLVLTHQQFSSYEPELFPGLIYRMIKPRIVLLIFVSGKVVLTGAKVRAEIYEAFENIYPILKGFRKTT
inactive: bafetinib -0.039 | nilotinib 0.008 | [2] 0.093 | dasatinib 0.104 | [3] 0.079 | [4] -0.112 | [5] 0.036 | tipifarnib 0.013 | mubritinib 0.004

TANGO6 (UniProt Q9C0B7)
Sequence of UniProt Q9C0B7 (Q9C0B7 whole entry, looked up): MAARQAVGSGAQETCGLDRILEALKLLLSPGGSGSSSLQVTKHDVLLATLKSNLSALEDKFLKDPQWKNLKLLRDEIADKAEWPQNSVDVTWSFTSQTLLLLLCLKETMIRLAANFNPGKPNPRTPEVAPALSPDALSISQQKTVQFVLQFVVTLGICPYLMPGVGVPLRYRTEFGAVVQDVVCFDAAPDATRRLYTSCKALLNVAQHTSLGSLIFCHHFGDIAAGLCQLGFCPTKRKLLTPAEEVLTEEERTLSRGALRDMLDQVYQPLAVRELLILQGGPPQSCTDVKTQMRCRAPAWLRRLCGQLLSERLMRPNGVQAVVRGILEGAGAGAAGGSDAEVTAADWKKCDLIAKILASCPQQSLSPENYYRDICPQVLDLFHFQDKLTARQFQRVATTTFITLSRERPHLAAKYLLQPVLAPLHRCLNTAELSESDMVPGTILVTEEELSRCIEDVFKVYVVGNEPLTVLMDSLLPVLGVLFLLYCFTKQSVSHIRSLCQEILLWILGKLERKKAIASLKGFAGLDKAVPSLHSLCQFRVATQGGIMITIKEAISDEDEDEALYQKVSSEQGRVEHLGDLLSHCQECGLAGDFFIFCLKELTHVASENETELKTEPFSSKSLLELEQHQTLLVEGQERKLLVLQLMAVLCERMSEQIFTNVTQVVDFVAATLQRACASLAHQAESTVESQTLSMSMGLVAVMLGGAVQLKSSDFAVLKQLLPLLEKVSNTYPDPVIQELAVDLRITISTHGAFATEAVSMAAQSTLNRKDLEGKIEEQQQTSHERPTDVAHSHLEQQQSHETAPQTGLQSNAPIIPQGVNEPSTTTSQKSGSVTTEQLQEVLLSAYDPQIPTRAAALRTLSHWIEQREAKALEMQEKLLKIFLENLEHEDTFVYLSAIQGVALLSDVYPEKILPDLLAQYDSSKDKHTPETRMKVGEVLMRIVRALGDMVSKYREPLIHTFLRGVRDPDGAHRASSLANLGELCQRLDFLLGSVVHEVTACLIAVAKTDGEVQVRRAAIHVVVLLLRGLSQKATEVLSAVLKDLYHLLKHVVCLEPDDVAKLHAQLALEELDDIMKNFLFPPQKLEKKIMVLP
inactive: bafetinib 0.033 | nilotinib -0.018 | [2] -0.066 | dasatinib -0.216 | [3] -0.006 | [4] 0.083 | [5] -0.048 | tipifarnib -0.067 | mubritinib 0.042

TAF6L (UniProt Q9Y6J9)
Sequence of UniProt Q9Y6J9 (Q9Y6J9 whole entry, looked up): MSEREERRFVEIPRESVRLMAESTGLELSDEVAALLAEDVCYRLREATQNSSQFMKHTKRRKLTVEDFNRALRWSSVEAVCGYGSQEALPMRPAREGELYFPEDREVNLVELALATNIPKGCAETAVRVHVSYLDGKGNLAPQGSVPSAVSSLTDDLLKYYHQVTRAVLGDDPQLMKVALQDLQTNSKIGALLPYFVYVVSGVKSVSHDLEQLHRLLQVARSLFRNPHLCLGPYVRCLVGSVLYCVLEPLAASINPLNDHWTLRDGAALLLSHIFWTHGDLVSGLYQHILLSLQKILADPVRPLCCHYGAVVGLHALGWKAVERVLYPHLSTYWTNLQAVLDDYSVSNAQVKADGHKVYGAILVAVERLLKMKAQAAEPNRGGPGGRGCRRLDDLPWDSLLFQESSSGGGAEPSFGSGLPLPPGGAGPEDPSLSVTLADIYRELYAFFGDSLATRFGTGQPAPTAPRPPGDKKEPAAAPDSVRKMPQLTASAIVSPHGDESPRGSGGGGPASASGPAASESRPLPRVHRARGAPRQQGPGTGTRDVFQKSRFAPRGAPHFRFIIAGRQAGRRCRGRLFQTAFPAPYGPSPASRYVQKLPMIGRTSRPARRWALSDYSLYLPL
inactive: [1] -0.078 | nilotinib 0.032 | [2] -0.048 | dasatinib -0.224 | [3] 0.046 | [4] -0.106 | [5] -0.018 | tipifarnib 0.055 | mubritinib 0.104
